Test results from PubChem BioAssay (NCI).
“And” between values parts separate entries of the source, which are not always exact repeats. Identical values can stand only once. About 83,000 compounds went through this panel and 20% of them were active in at least one assay; those are over-represented in the sample as a whole.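 96-well plates, one dose, 48 hours. Percent growth reported; active if below 10.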 The source made the active and inactive calls.

Assays:
Experiment in all cases: NCI-60 one-dose screen, 48 h (100 = growth as untreated, 0 = no growth, -100 = all killed)
Settings in all cases: 10 µM unless noted
[1] = tested on: HCT-15 colon
[2] = tested on: HT29 colon
[3] = tested on: SNB-75 CNS
[4] = tested on: SNB-19 CNS
[5] = tested on: U251 CNS
[6] = tested on: PC-3 prostate
[7] = tested on: SK-MEL-5 melanoma
[8] = tested on: UACC-62 melanoma
[9] = tested on: LOX IMVI melanoma
[10] = tested on: SK-MEL-28 melanoma
[11] = tested on: SK-MEL-2 melanoma
[12] = tested on: EKVX NSCLC
[13] = tested on: SN12C renal
[14] = tested on: UO-31 renal
[15] = tested on: TK-10 renal
[16] = tested on: CAKI-1 renal
[17] = tested on: A498 renal
[18] = tested on: CCRF-CEM leukemia
[19] = tested on: MOLT-4 leukemia
[20] = tested on: ACHN renal

Measured: growth

CC(C)(C)c1cc(C(C)(C)c2ccccc2)cc(Cc2cc(C(C)(C)c3ccccc3)cc(C(C)(C)C)c2O)c1O
inactive: [1] 95.8% | [2] 93.3% | [3] 94.5% | [4] 106% | [5] 94.3% | [6] 74.9% | [7] 97.4% | [8] 92.3% | [9] 89.5% | [10] 106% | [11] 72.1% | [12] 110% | [13] 95.7% | [14] 80.9% | [15] 98.1% | [16] 104% | [17] 125% | [18] 66.1% | [19] 54.4%

O=C(CN1C(=O)S/C(=C\C(Cl)=C\c2ccccc2)C1=O)NCCCn1ccnc1
active: [1] 1.15% | [9] -52.3% | [18] 5.11% | [19] 6.18%
inactive: [2] 10.5% | [3] 32% | [4] 57.5% | [5] 45.6% | [6] 45.8% | [7] 64.1% | [8] 18.8% | [10] 12.4% | [11] 38.2% | [12] 41.2% | [13] 26.1% | [14] 48.7% | [15] 36.2% | [16] 50.5% | [17] 95.7%

O=C1C(N2CCOCC2)=C(I)C(=O)c2ncccc21
inactive: [1] 67.1% | [2] 102% | [3] 66.3% | [4] 73% | [5] 61.9% | [6] 79.4% | [7] 89.4% | [8] 69.5% | [9] 43.4% | [10] 96.6% | [11] 91.1% | [12] 89.3% | [13] 60.6% | [14] 54.3% | [15] 111% | [20] 58.7% | [17] 102% | [18] 62.4% | [19] 50.5%

Nc1ccc(/C=N/Nc2ccnc3c(N)cccc23)c2cccnc12
inactive: [4] 21.8% | [6] 15.8% | [7] 83.1% | [8] 89.5% | [10] 105% | [11] 87.9% | [12] 32.2% | [13] 71.1% | [17] 77%
active: [1] -49.7% | [2] -22.5% | [3] -99.7% | [5] -63.4% | [9] -90.9% | [14] -58.8% | [15] -43.1% | [20] -87.7% | [18] -25.6% | [19] -37.5%

Clc1cccc(Nc2ncnc3ccc(-c4cncc(-n5cnnn5)c4)cc23)c1
inactive: [1] 70.2% | [2] 74% | [3] 59.9% | [4] 79.5% | [5] 76.1% | [6] 42.9% | [7] 65.8% | [8] 85.3% | [9] 70.3% | [10] 97.3% | [11] 106% | [12] 26.6% | [13] 75% | [14] 32.1% | [20] 28.9% | [18] 75.2% | [19] 58.9%
active: [15] 7.65% | [17] -7.13%

O=C(Nc1cc(C(F)(F)F)cc(C(F)(F)F)c1)c1cc(Cl)ccc1O
5.13% (active) and 12.9% (inactive): [4]
active: [1] -39.7% and -24.9% | [2] 0.709% and 1.2% | [3] -64.9% and -39.3% | [5] -5.01% and -11.5% | [6] 5.05% and -0.956% | [7] -70.3% | [8] -56% and -42.8% | [9] -62.1% and -58.6% | [10] -33.4% and -22.4% | [11] -40.3% | [12] 1.8% and 3.4% | [13] -4.82% and -10.6% | [14] -64.4% and -19.6% | [15] -8.88% and 5.69% | [20] -14% and 2.27% | [17] -44.7% and -69.3% | [18] -12.3% and -10.4% | [19] -38.9% and -44.7%

O=C1Nc2ccccc2/C1=C/c1cccn1CCCCCn1c2ccccc2c(=O)c2ccccc21
inactive: [1] 28.9% | [2] 89.5% | [3] 86.7% | [4] 95.3% | [5] 93.4% | [6] 42% | [7] 32.2% | [8] 48.2% | [9] 80.3% | [10] 88.1% | [11] 84% | [12] 71.8% | [13] 97.1% | [14] 49.3% | [15] 93.8% | [20] 55.1% | [17] 108% | [18] 44.9% | [19] 46%
